{"source": "PubChem BioAssay AID1159580", "about": "(chemical genetic matrix, 2015)", "test": "chemical genetic growth profiling, strain panel (AID 1159580);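 further: tested at 20 µM; growth read once vehicle control cultures reached saturation at 30 °C; 1 = growth at the plate median or of vehicle wells; lower values mean less growth of the strain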", "conditions": "S. cerevisiae deletion strains, growth OD", "note": "In all, about 5,500 compounds went through this assay and about 2,000 (36%) were called active. Inconclusive results (about 18%) are left out. This is one part of the list. A number with no mark means an inactive call. No stated cut-off is given here; in the data, active means normalized growth mostly below about 0.91 (no sharp cut-off); inconclusive means no clear call, values can overlap the other calls; inactive means mostly above about 0.92."}
{"smiles": "CC(=O)Oc1ccc2c(=O)c(Oc3ccc(Cl)cc3)c(C)oc2c1", "values": [{"measurement": "normalized growth", "setting": "locus YAR019C, strain CDC15, active compounds read low", "value": 0.969}, {"measurement": "normalized growth", "setting": "locus YBL105C, strain PKC1, active compounds read low", "value": 0.964}, {"measurement": "normalized growth", "setting": "locus YBR135W, strain CKS1, active compounds read low", "value": 0.968}, {"measurement": "normalized growth", "setting": "locus YBR136W, strain MEC1, active compounds read low", "value": 0.954}, {"measurement": "normalized growth", "setting": "locus YBR160W, strain CDC28, active compounds read low", "value": 0.962}, {"measurement": "normalized growth", "setting": "locus YDL017W, strain CDC7, active compounds read low", "value": 0.963}, {"measurement": "normalized growth", "setting": "locus YDL028C, strain MPS1, active compounds read low", "value": 0.956}, {"measurement": "normalized growth", "setting": "locus YDL101C, strain DUN1, active compounds read low", "value": 0.951}, {"measurement": "normalized growth", "setting": "locus YDL108W, strain KIN28, active compounds read low", "value": 0.958}, {"measurement": "normalized growth", "setting": "locus YDL132W, strain cdc53, active compounds read low", "value": 0.96}, {"measurement": "normalized growth", "setting": "locus YDL214C, strain PRR2, active compounds read low", "value": 0.938}, {"measurement": "normalized growth", "setting": "locus YDR052C, strain DBF4, active compounds read low", "value": 0.959}, {"measurement": "normalized growth", "setting": "locus YDR054C, strain cdc34, active compounds read low", "value": 0.96}, {"measurement": "normalized growth", "setting": "locus YDR226W, strain ADK1, active compounds read low", "value": 0.957}, {"measurement": "normalized growth", "setting": "locus YDR477W, strain SNF1, active compounds read low", "value": 0.945}, {"measurement": "normalized growth", "setting": "locus YER123W, strain YCK3, active compounds read low", "value": 0.918}, {"measurement": "normalized growth", "setting": "locus YER133W, strain GLC7, active compounds read low", "value": 0.939}, {"measurement": "normalized growth", "setting": "locus YFL009W, strain cdc4, active compounds read low", "value": 0.97}, {"measurement": "normalized growth", "setting": "locus YFL029C, strain CAK1, active compounds read low", "value": 0.964}, {"measurement": "normalized growth", "setting": "locus YFR003C, strain YPI1, active compounds read low", "value": 0.968}, {"measurement": "normalized growth", "setting": "locus YFR019W, strain FAB1, active compounds read low", "value": 0.979}, {"measurement": "normalized growth", "setting": "locus YFR028C, strain CDC14, active compounds read low", "value": 0.963}, {"measurement": "normalized growth", "setting": "locus YGR040W, strain KSS1, active compounds read low", "value": 0.953}, {"measurement": "normalized growth", "setting": "locus YGR052W, strain FMP48, active compounds read low", "value": 0.887}, {"measurement": "normalized growth", "setting": "locus YGR092W, strain DBF2, active compounds read low", "value": 0.692}, {"measurement": "normalized growth", "setting": "locus YHR030C, strain SLT2, active compounds read low", "value": "0.802 (active)"}, {"measurement": "normalized growth", "setting": "locus YHR079C, strain IRE1, active compounds read low", "value": 0.897}, {"measurement": "normalized growth", "setting": "locus YHR082C, strain KSP1, active compounds read low", "value": 0.917}, {"measurement": "normalized growth", "setting": "locus YHR205W, strain SCH9, active compounds read low", "value": 0.776}, {"measurement": "normalized growth", "setting": "locus YIL147C, strain SLN1, active compounds read low", "value": 0.947}, {"measurement": "normalized growth", "setting": "locus YJL095W, strain BCK1, active compounds read low", "value": 0.7}, {"measurement": "normalized growth", "setting": "locus YJL128C, strain PBS2, active compounds read low", "value": 0.923}, {"measurement": "normalized growth", "setting": "locus YJL157C, strain FAR1, active compounds read low", "value": 0.973}, {"measurement": "normalized growth", "setting": "locus YJR016C, strain ILV3, active compounds read low", "value": 0.964}, {"measurement": "normalized growth", "setting": "locus YJR066W, strain TOR1 (second series), active compounds read low", "value": 0.953}, {"measurement": "normalized growth", "setting": "locus YJR066W, strain TOR1, active compounds read low", "value": 0.896}, {"measurement": "normalized growth", "setting": "locus YKL048C, strain ELM1, active compounds read low", "value": 0.933}, {"measurement": "normalized growth", "setting": "locus YKL067W, strain YNK1, active compounds read low", "value": 0.94}, {"measurement": "normalized growth", "setting": "locus YKL101W, strain HSL1, active compounds read low", "value": 0.908}, {"measurement": "normalized growth", "setting": "locus YKL193C, strain SDS22, active compounds read low", "value": 0.953}, {"measurement": "normalized growth", "setting": "locus YKL203C, strain TOR2, active compounds read low", "value": 0.968}, {"measurement": "normalized growth", "setting": "locus YLR113W, strain HOG1, active compounds read low", "value": "0.768 (active)"}, {"measurement": "normalized growth", "setting": "locus YLR133W, strain CKI1, active compounds read low", "value": 0.952}, {"measurement": "normalized growth", "setting": "locus YLR403W, strain SFP1, active compounds read low", "value": 0.887}, {"measurement": "normalized growth", "setting": "locus YML070W, strain DAK1, active compounds read low", "value": 0.921}, {"measurement": "normalized growth", "setting": "locus YMR001C, strain CDC5, active compounds read low", "value": 0.961}, {"measurement": "normalized growth", "setting": "locus YMR205C, strain PFK2 (second series), active compounds read low", "value": 0.935}, {"measurement": "normalized growth", "setting": "locus YMR277W, strain FCP1, active compounds read low", "value": 0.969}, {"measurement": "normalized growth", "setting": "locus YNL006W, strain LST8, active compounds read low", "value": 0.985}, {"measurement": "normalized growth", "setting": "locus YNL020C, strain ARK1, active compounds read low", "value": 0.952}, {"measurement": "normalized growth", "setting": "locus YNL161W, strain CBK1, active compounds read low", "value": 0.965}, {"measurement": "normalized growth", "setting": "locus YNL183C, strain NPR1, active compounds read low", "value": 0.875}, {"measurement": "normalized growth", "setting": "locus YNL207W, strain RIO2, active compounds read low", "value": 0.953}, {"measurement": "normalized growth", "setting": "locus YNL222W, strain SSU72, active compounds read low", "value": 0.97}, {"measurement": "normalized growth", "setting": "locus YNL307C, strain MCK1 (second series), active compounds read low", "value": 0.808}, {"measurement": "normalized growth", "setting": "locus YOL078W, strain AVO1, active compounds read low", "value": 0.95}, {"measurement": "normalized growth", "setting": "locus YOL136C, strain PFK27, active compounds read low", "value": 0.933}, {"measurement": "normalized growth", "setting": "locus YOR061W, strain CKA2, active compounds read low", "value": 0.959}, {"measurement": "normalized growth", "setting": "locus YOR119C, strain RIO1, active compounds read low", "value": 0.995}, {"measurement": "normalized growth", "setting": "locus YOR231W, strain MKK1, active compounds read low", "value": 0.834}, {"measurement": "normalized growth", "setting": "locus YOR329C, strain SCD5, active compounds read low", "value": 0.961}, {"measurement": "normalized growth", "setting": "locus YPL031C, strain PHO85, active compounds read low", "value": 0.935}, {"measurement": "normalized growth", "setting": "locus YPL153C, strain RAD53, active compounds read low", "value": 0.954}, {"measurement": "normalized growth", "setting": "locus YPL204W, strain HRR25, active compounds read low", "value": 0.943}, {"measurement": "normalized growth", "setting": "locus YPL209C, strain IPL1, active compounds read low", "value": 0.96}, {"measurement": "normalized growth", "setting": "locus YPL256C, strain CLN2, active compounds read low", "value": 0.909}, {"measurement": "normalized growth", "setting": "locus YPR025C, strain CCL1, active compounds read low", "value": 0.965}, {"measurement": "normalized growth", "setting": "locus YPR106W, strain ISR1, active compounds read low", "value": 0.955}, {"measurement": "normalized growth", "setting": "locus YPR111W, strain DBF20, active compounds read low", "value": 0.941}, {"measurement": "normalized growth", "setting": "strain NNK1, active compounds read low", "value": 0.94}, {"measurement": "normalized growth", "setting": "strain TSCII, active compounds read low", "value": 0.964}]}
